# The list is not random: actives were taken first. Their share in the collection is about 1.9%.
# USP2a block – blocks human ubiquitin-specific protease USP2a. O75604. USP2 core, Ub-CHOP2 coupled fluorogenic reporter, 485/531. Potency, µM (series often up to 38.3 µM), without a hit: at the highest dose activity change, negative = inhibition, hits mostly inhibitors. actives 0.01% (n = 330,000);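 further: potency means the concentration at half of the fitted maximal effect; plate controls were DMSO wells for no effect and full inhibition by NEM control for full effect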
#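 USP2 core (10nM final) preincubated 30min RT with compound in 20mM Tris-HCl pH 8.0, 2mM CaCl2, 2mM beta-mercaptoethanol, 0.05% CHAPS; 25nM Ub-CHOP2 plus 25nM reporter substrate added, fluorescence (Ex485/Em531) read after 60min.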
# Pin1 inhibitor – human Pin1 inhibition; actives 0.009% (n = 390,000); Pin1 FP peptide displacement, HiFluor488, 10 min; Potency, µM (series often up to 115 µM), for inactives: at the highest dose activity, negative = inhibition, most hits filed as inhibitors; Q13526; active means well fitted inhibition curve with a large enough effect in the polarisation, with a control signal flat, not every such curve was filed as active; inconclusive means small, poorly fitted or top-dose-only effect, or effect the other way, or a change in a side signal; inactive means no such curve, though single readings can be large or run the other way; the % refers to the polarisation; further: potency means the concentration at half of the fitted maximal effect; on the % scale 0 is the no-effect control and ±100 the full control effect
# ClpP mod – qHTS Assay for Activators of ClpP | purified B. subtilis ClpP, FRET peptide cleavage, 20 min | Potency, µM (doses to about 57.5 µM), without a hit: at the highest dose activity change, negative = active | actives 1.9% (n = 340,000); active means well fitted falling curve with a large enough effect; inconclusive means small, poorly fitted or top-dose-only effect; inactive means no such curve, though single readings can be large or run the other way; further: potency means the concentration at half of the fitted maximal effect; the source files actives as falling curves though it sought activators and does not explain the sign; nearly all actives have a fitted effect of over 65% in size
# Target sequence (P80244 whole entry, looked up): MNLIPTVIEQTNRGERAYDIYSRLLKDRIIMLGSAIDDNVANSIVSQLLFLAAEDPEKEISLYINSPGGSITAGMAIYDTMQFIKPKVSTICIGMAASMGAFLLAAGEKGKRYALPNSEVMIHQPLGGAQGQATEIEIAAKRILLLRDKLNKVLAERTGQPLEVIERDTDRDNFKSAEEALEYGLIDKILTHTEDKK
#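 Buffer: 100 mM Tris/HCl pH8, 100 mM KCl, 0.05% low protease BSA, 2.5% glycerol, 0.01% Tween-20. ClpP 10 microg/mL final; 20 min RT; delta FRET normalized to ADEP and DMSO controls.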
# PKM2 activator – activators of human pyruvate kinase M2. purified PKM2, Kinase-Glo ATP luminescence, activation; response scale: 0% is enzyme alone, no compound. Potency, µM (doses to about 57.5 µM), for inactives: at the top dose activation, usual class: activators. actives 0.34% (n = 260,000); further: potency means the concentration at half of the fitted maximal effect; on the % scale 0 is the no-effect control and ±100 the full control effect; nearly all actives have a fitted effect of over 55% in size
# Target sequence (P14618 whole entry, looked up): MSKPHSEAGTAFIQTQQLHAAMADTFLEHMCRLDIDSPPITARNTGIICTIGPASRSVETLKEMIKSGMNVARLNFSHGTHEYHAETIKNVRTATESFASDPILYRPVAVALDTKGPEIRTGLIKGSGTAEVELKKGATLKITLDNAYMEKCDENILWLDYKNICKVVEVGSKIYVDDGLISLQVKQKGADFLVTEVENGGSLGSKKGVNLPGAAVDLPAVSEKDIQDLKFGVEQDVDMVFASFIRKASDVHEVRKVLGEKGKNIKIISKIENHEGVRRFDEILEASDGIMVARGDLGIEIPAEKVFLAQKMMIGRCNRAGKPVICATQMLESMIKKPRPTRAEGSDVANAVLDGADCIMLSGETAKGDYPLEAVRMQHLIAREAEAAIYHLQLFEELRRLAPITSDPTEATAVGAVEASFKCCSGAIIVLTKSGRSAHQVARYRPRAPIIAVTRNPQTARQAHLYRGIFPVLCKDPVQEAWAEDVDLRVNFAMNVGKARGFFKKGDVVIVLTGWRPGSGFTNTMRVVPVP
#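 Purified hPK-M2 (>95%) run at intermediate activity with 0.1 mM ADP and 0.5 mM PEP in 50 mM imidazole pH 7.2, KCl, MgCl2; 1 h room temperature. ATP formed read by Kinase-Glo luminescence; normalized to uninhibited and no-enzyme controls.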
# a7 integrin act – activates integrin-mediated alleviation for muscular dystrophy; Potency, µM (highest dose often 38.3 µM), without a hit: at the highest dose activation, usual class: activators; AID 624291; actives 0.064% (n = 350,000); alpha7betagal myoblasts, beta-gal FDG fluorescence, 48 h;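 further: potency means the concentration at half of the fitted maximal effect; 100% = response of the positive control SU9516; nearly all actives have a fitted effect of over 60% in size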
#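 Alpha7betagal+/- myoblasts (passage 13) were plated 16-24 hr, then exposed to compounds (1:260 dilution of DMSO stock) for 48 hours at 37C. After MPER lysis, β-galactosidase reporter activity was read as FDG fluorescence (ex 480/em 540) after 30 minutes.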
# IL-2 act – IL-2 activation. IL-2 activation reporter assay, cell-based qHTS; stimulated with anti-CD3/CD4/CD28 beads; in transgenic mouse T cells. activation, % (series mostly up to about 46 µM). actives 0.065% (n = 360,000); in the data active means activation above about 50%; inconclusive means mostly about 30% to 49%; further: 0% is about no effect
#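 Readout is EGFP and DsRed signal by fluorescent plate cytometry after 18 h at 37 degrees C. Transgenic mouse T cells (750/well) received compound for 60 min before bead stimulation (anti-CD3, anti-CD4, anti-CD28); memory T cells served as non-tolerant control.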
# * = called active by the depositor; ? = inconclusive; nt = no result shown; ! = not confirmed by another sample; [ ] = remark or other dose. Unless noted, the call rests on the fitted dose curve; in most records, active means well fitted curve in the direction sought with a large enough effect; inconclusive means small, poorly fitted or top-dose-only effect, or another doubt; inactive means no such curve, though single readings can be large; an effect the other way counts as inactive or inconclusive.
SMILES,USP2a block,Pin1 inhibitor,ClpP mod,PKM2 activator,a7 integrin act,IL-2 act
C=C(NNC(C)=O)c1ccc(O)cc1,nt,nt,4%,nt,nt,nt
Cc1ccc2oc(-c3ccco3)nc2c1,0%,3%,11µM*!,-14%,20%,-1
COCc1nc(-c2ccc(-c3ccc(C)cc3)nc2OC)no1,4%,11%,35µM*,2%,-26%,-3
COc1ccc(O)c(/C=N/NC(=O)c2cc(=O)[nH]c3ccccc23)c1,0%,6%,1%,4%,5.6µM*,-1
COC(=O)Cn1c(=NC(=O)c2ccc(S(=O)(=O)N3CCc4ccccc4C3)cc2)sc2cc(OC)ccc21,5%,7%,-23%,-5%,3%,1
Cn1c(=O)c2c(nc(SCC(=O)c3cccs3)n2Cc2ccc(F)cc2)n(C)c1=O,-11%,?,-3%,20%,9%,-1
Cc1c(C=O)ccc(N(C)C)c1C,nt,nt,0%,nt,nt,nt
CN(C)c1ccc(/C=C/c2ccnc3ccc(I)cc23)cc1,nt,nt,-3%,nt,nt,nt
COc1cccc(C2C(C#N)=C(NC(=O)CCc3ccccc3)Oc3ccc4ccccc4c32)c1 (stereo unspecified),nt,-5%,nt,nt,nt,nt
COc1ccc(-c2cc(=O)oc3c4c(ccc23)OCN(Cc2cccc(OC)c2)C4)cc1,nt,18%,32µM*,nt,nt,nt
O=C(Cn1cnc2c(cnn2-c2ccccc2)c1=O)N1CCN(c2ccc(F)cc2)CC1,2%,6%,-2%,1%,4%,0
Cc1ccc(S(=O)(=O)ON2C(=O)c3ccccc3C2=O)c(C)c1,1%,-3%,0%,4%,9%,-6
COc1ccc(N2CCN(C(CNC(=O)c3ccc(C)cc3)c3ccc4c(c3)OCO4)CC2)cc1 (stereo unspecified),nt,-4%,-6%,nt,nt,nt
COc1cccc(Cn2c(=O)n(-c3cc(C)cc(C)c3)c(=O)c3oc4ccccc4c32)c1,nt,39%,35µM*,nt,nt,nt
Cc1ccc2oc(-c3cccc(NC(=O)COc4ccc(Cl)cc4)c3C)nc2c1,nt,nt,4%,nt,nt,nt
CC1CCN(C(=O)CSc2ccc(-c3ccc(F)cc3)nn2)CC1,3%,0%,32µM*,1%,15%,1
COc1cccc(C(=O)NCC(=O)N2CCC3(CC2)NCCc2[nH]cnc23)c1,1%,0%,1%,nt,11µM*,-4
O=C(CN1CCCCC1)Nc1ccc(NC(=O)c2ccc(Cl)cc2)cc1Cl,2%,-2%,14µM*,-1%,10%,0
O=C(CSc1nc2nc(-c3cccs3)cc(C(F)(F)F)c2c(=O)[nH]1)C(F)(F)F,-7%,0%,4%,nt,8%,-2
NC(N)=NCCC[C@H](NC(=O)CC1(CC(=O)N2CCN(C3c4ccccc4NC(=O)c4ccccc43)CC2)CCCC1)C(=O)NCCn1c(=O)n(-c2ccccc2)n(-c2ccccc2)c1=O (stereo partly specified),nt,nt,nt,-2%,nt,nt
CCCOc1ccc(CNC(=O)c2cc3oc4ccccc4c3n2C)cc1,nt,6%,4%,nt,nt,nt
Cc1c(C#N)c(N)nc2c3c(sc12)NC(=O)CC3c1ccc(Cl)cc1 (stereo unspecified),2%,-4%,16µM*,0%,32%,1
Cc1ccc(C)c(S(=O)(=O)c2nnn3c2nc(NC2CCCCC2)c2sccc23)c1,nt,29%,35µM*,nt,nt,nt
COc1ccc(S(=O)(=O)c2ccc(OC)c(OC)c2)cc1OC,2%,1%,32µM*,5%,5%,0
COc1ccc(Cn2c(C)nc3c(c2=O)c2nc4ccccc4nc2n3Cc2ccco2)cc1,nt,79%,?,nt,-16%,-3
SMILES,USP2a block,Pin1 inhibitor,ClpP mod,PKM2 activator,a7 integrin act,IL-2 act
COc1ccc(OC)c(C2=Nn3c(nnc3-c3cccc(OC)c3OC)SC2)c1,nt,-3%,nt,nt,nt,nt
Cc1cccc(-c2noc(-c3ccc(Cl)cc3[N+](=O)[O-])n2)c1,3%,-16%,-1%,0%,8%,0
Cc1cccc(NC(=O)CCC(=O)c2cccs2)n1,0%,-4%,3.5µM*,nt,4%,0
CCCCNc1c(-c2ccc(SC3CCCCC3)cc2)nc2cnccn12,3%,5%,28µM*,nt,-35%,-4
Cc1cc(=O)oc2cc(OCC(=O)NCc3ccncc3)ccc12,-1%,0%,22µM*,-7%,17%,-1
CN(C)CCCCCCNc1nccc(N2CCN(C)CC2)n1,nt,nt,-4%,nt,nt,nt
COc1ccc2cc(CN(Cc3ccco3)Cc3nnnn3C3CCCCC3)c(=O)[nH]c2c1,1%,2%,-7%,-1%,-22%,-3
O=C(COC(=O)C1=NN(c2ccccc2)C(=O)CC1)NCc1ccccc1Cl,-1%,?,28µM*,nt,-18%,0
CCCOc1nc(SCCC)nc2c1cnn2-c1ccccc1,2%,3%,nt,10%,11µM*,0
CC(NC(=O)CCSc1nc(-c2ccc3c(c2)OCO3)cc(C(F)(F)F)n1)c1ccccc1 (stereo unspecified),2%,8%,32µM*,-2%,18%,-3
Fc1cccc2sc(Nc3nnc(-c4ccco4)o3)nc12,-8%,-14%,25µM*,-18%,-20%,1
COc1ccc(S(=O)(=O)N2CCN(C(=S)Nc3ccc(S(N)(=O)=O)cc3)CC2)cc1,0%,-9%,18µM*,1%,-11%,-1
COc1cc2nc(N3CCOCC3)nc(NC(C)C)c2cc1OC,nt,nt,3%,nt,nt,nt
CCCS(=O)(=O)N1CCCC(C(=O)c2cccc(Cl)c2)C1 (stereo unspecified),-9%,1%,?,-5%,6.3µM*,2
Cc1ccc(NS(=O)(=O)c2ccc(-c3ccccc3)cc2)cc1C,nt,-12%,nt,nt,nt,nt
OCC(O)C[n+]1cccc(Br)c1 (stereo unspecified),nt,nt,0%,nt,nt,nt
O=C1OCCC1Sc1nnc(-c2ccc(F)cc2)n1Cc1ccccc1 (stereo unspecified),0%,-3%,25µM*,-2%,14%,0
Cc1cc(=O)oc2ccc(OCC(=O)NCc3ccco3)cc12,-7%,-6%,?,-4%,-20%,0
O=C1CCC[C@@H]2C[C@@]3(C[C@@H]4CCN1[C@H]24)Nc1ccccc1NC3=NC1CCCCC1,nt,nt,1%,nt,nt,nt
O=S1(=O)N(Cc2ccccc2F)CCCN1Cc1c(F)cccc1Cl,1%,0%,32µM*,nt,-37%,-7
COc1cc2c(cc1NC(=O)COC(=O)C(CCSC)NC(=O)c1ccccc1Cl)oc1ccccc12 (stereo unspecified),-1%,29%,25µM*,3%,-9%,0
CC(C)c1ccc(-c2cc(C(=O)N3N=C(C(F)F)CC3(O)C(F)F)c3ccccc3n2)cc1 (stereo unspecified),1%,-3%,28µM*,6%,-60%,-5

# Source: PubChem BioAssay (National Center for Advancing Translational Sciences (NCATS))
